Experimental findings from PubChem BioAssay (NCI) are described below.

Among the test systems are NCI-H23 lung; NCI-H226 lung; NCI-H322M lung; HOP-62 NSCLC; NCI-H460 lung; HOP-92 NSCLC; NCI-H522 lung; A549/ATCC NSCLC; 786-0 renal; COLO 205 colon; DU-145 prostate; K-562 leukemia; MALME-3M melanoma; MDA-MB-231 breast; RXF 393 renal; SF-268 CNS; SF-295 CNS; SF-539 CNS; UACC-257 melanoma; M14 melanoma.
Common to all, as to test: NCI-60 one-dose screen, 48 h (100 = growth as untreated, 0 = no growth, -100 = all killed)
Conditions in all cases: 10 µM unless noted

Values joined by “and” are separate entries in the source; they are usually repeats but may differ in a detail not shown here. Equal values may be shown once. This is part of a sample that, as a whole, favours compounds with a hit. Of some 83,000 tested, about 20% had one in any assay.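 Step 1: grow cells in 96-well plates. Step 2: add test compound at a single concentration. Step 3: incubate 48 h. Step 4: record percent growth.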 Active and inactive are the calls of the source. How the source made its calls: active means growth percent below 10; inactive means the rest.

As to `O=C1Cc2ccccc2C(=O)N1`, the growth with NCI-H23 lung was 103% (inactive); with NCI-H226 lung, 101% (inactive); in the experiment on NCI-H322M lung, 96.3% (inactive); in the experiment on HOP-62 NSCLC, 84.6% (inactive); with NCI-H460 lung it was 110% (inactive); in the experiment on HOP-92 NSCLC it was 49.9% (inactive). Besides, the growth with NCI-H522 lung is 77.2% (inactive); with A549/ATCC NSCLC it was 86.1% (inactive); with 786-0 renal, 82.1% (inactive); in the experiment on COLO 205 colon it was 99.2% (inactive); in the experiment with DU-145 prostate, 112% (inactive); in the experiment with K-562 leukemia, 46.9% (inactive). In addition, the growth in the experiment on MALME-3M melanoma was 104% (inactive); in the experiment with MDA-MB-231 breast, 44.1% (inactive); with RXF 393 renal, 99.1% (inactive); in the experiment with SF-268 CNS, 97% (inactive); in the experiment with SF-295 CNS, 102% (inactive); in the experiment with SF-539 CNS, 103% (inactive). Also, the growth in the experiment with UACC-257 melanoma is 89.4% (inactive); in the experiment on M14 melanoma, 95.3% (inactive).

`CNc1ccc(Cl)cc1S(=O)(=O)c1ccccc1[N+](=O)[O-]`: the growth in the experiment on NCI-H23 lung was 87.9% (inactive) and 98.3% (inactive); in the experiment on NCI-H226 lung, 114% (inactive) and 103% (inactive); in the experiment with NCI-H322M lung it was 89.1% (inactive) and 91% (inactive); in the experiment with HOP-62 NSCLC, 147% (inactive) and 94.8% (inactive); in the experiment with NCI-H460 lung, 107% (inactive) and 108% (inactive); in the experiment with HOP-92 NSCLC it was 93% (inactive) and 100% (inactive). For the same compound, the growth in the experiment on NCI-H522 lung was 78.3% (inactive) and 75% (inactive); with A549/ATCC NSCLC it was 23.3% (inactive) and 94.4% (inactive); in the experiment with 786-0 renal, 116% (inactive) and 100% (inactive); with COLO 205 colon, 117% (inactive); in the experiment on DU-145 prostate, 105% (inactive); in the experiment with K-562 leukemia it was 55.7% (inactive) and 73.3% (inactive). Besides, the growth in the experiment with MALME-3M melanoma is 78.2% (inactive) and 91.1% (inactive); with MDA-MB-231 breast, 77.7% (inactive) and 97% (inactive); in the experiment on RXF 393 renal, 25.1% (inactive) and 126% (inactive); in the experiment on SF-268 CNS, 106% (inactive) and 90.6% (inactive); in the experiment on SF-295 CNS, 108% (inactive) and 104% (inactive); with SF-539 CNS, 86.4% (inactive) and 98.3% (inactive). The growth with UACC-257 melanoma is 75.7% (inactive) and 89.8% (inactive); in the experiment on M14 melanoma it was 115% (inactive) and 83.4% (inactive).

Consider `CCN(C)c1ccccc1`, for which the growth with NCI-H23 lung is 102% (inactive); in the experiment with NCI-H226 lung it was 95.7% (inactive); in the experiment on NCI-H322M lung, 111% (inactive); in the experiment with HOP-62 NSCLC, 108% (inactive); in the experiment on NCI-H460 lung, 108% (inactive); with HOP-92 NSCLC, 101% (inactive). Besides, the growth was 99.5% (inactive) with NCI-H522 lung; 105% (inactive) in the experiment with A549/ATCC NSCLC; 97% (inactive) in the experiment on 786-0 renal; 95.7% (inactive) in the experiment with COLO 205 colon; 108% (inactive) with DU-145 prostate; 110% (inactive) in the experiment on K-562 leukemia. Besides, the growth with MALME-3M melanoma was 96% (inactive); in the experiment on MDA-MB-231 breast, 98.8% (inactive); with RXF 393 renal it was 106% (inactive); with SF-268 CNS it was 99.1% (inactive); in the experiment with SF-295 CNS, 91% (inactive); with SF-539 CNS it was 97.7% (inactive). Besides, the growth in the experiment on UACC-257 melanoma was 103% (inactive); with M14 melanoma it was 100% (inactive).

`O=P(O)(O)OC1C(OP(=O)(O)O)C(OP(=O)(O)O)C(OP(=O)(O)O)C(OP(=O)(O)O)C1OP(=O)(O)O.[Cu+2]` (stereo not given): the growth in the experiment on NCI-H23 lung was 93.3% (inactive); in the experiment on NCI-H226 lung, 98.8% (inactive); in the experiment with NCI-H322M lung it was 106% (inactive); in the experiment on HOP-62 NSCLC, 114% (inactive); in the experiment with NCI-H460 lung it was 84.2% (inactive); in the experiment with HOP-92 NSCLC, 106% (inactive). The growth in the experiment with NCI-H522 lung is 101% (inactive); with A549/ATCC NSCLC, 64.1% (inactive); with 786-0 renal, 114% (inactive); in the experiment on COLO 205 colon it was 111% (inactive); in the experiment with DU-145 prostate it was 104% (inactive); in the experiment on K-562 leukemia it was 94.7% (inactive). Moreover, the growth is 93.4% (inactive) in the experiment with MALME-3M melanoma; 80.7% (inactive) in the experiment on MDA-MB-231 breast; 125% (inactive) in the experiment with RXF 393 renal; 125% (inactive) in the experiment with SF-268 CNS; 91% (inactive) with SF-295 CNS; 72% (inactive) in the experiment with SF-539 CNS. For the same compound, the growth in the experiment on UACC-257 melanoma is 80.2% (inactive); in the experiment on M14 melanoma, 102% (inactive).

Consider `Nc1nc(N)c2cc(S(=O)(=O)c3ccccc3)ccc2n1`, for which the growth is 45% (inactive) and 40.9% (inactive) in the experiment on NCI-H23 lung; 63.2% (inactive) and 79.3% (inactive) in the experiment with NCI-H226 lung; 43.6% (inactive) and 41.5% (inactive) in the experiment on NCI-H322M lung; 54.8% (inactive) and 46.3% (inactive) in the experiment with HOP-62 NSCLC; 18.3% (inactive) and 14.7% (inactive) with NCI-H460 lung; 64.9% (inactive) and 92.5% (inactive) in the experiment with HOP-92 NSCLC. The growth in the experiment with NCI-H522 lung was 46.2% (inactive) and 68.9% (inactive); with A549/ATCC NSCLC, 13.4% (inactive) and 25.7% (inactive); in the experiment with 786-0 renal, 29.5% (inactive) and 26.8% (inactive); in the experiment with COLO 205 colon, 53.7% (inactive) and 58.3% (inactive); in the experiment with DU-145 prostate, 30.3% (inactive) and 40.9% (inactive); in the experiment with K-562 leukemia, 16.7% (inactive) and 26.1% (inactive). Further, the growth in the experiment on MALME-3M melanoma is 58.1% (inactive) and 29% (inactive); in the experiment on MDA-MB-231 breast it was 48.9% (inactive) and 51.8% (inactive); with RXF 393 renal it was 62% (inactive) and 85.6% (inactive); in the experiment on SF-268 CNS, 40.1% (inactive) and 38% (inactive); in the experiment on SF-295 CNS, 18.9% (inactive); with SF-539 CNS it was 30.5% (inactive) and 21.8% (inactive). Besides, the growth was 39% (inactive) and 59.2% (inactive) in the experiment on UACC-257 melanoma; 35.2% (inactive) and 31.9% (inactive) in the experiment on M14 melanoma.

Take `Cc1c(Cl)c(C)c(Cc2c(C)c(Cl)c(C)c(Cl)c2O)c(O)c1Cl`: the growth is -13% (active) with NCI-H23 lung; 15.7% (inactive) with NCI-H226 lung; 16.1% (inactive) in the experiment on NCI-H322M lung; 15.8% (inactive) in the experiment with HOP-62 NSCLC; 5.16% (active) with NCI-H460 lung; -20% (active) with HOP-92 NSCLC. Also, the growth in the experiment on NCI-H522 lung was 7.1% (active); with A549/ATCC NSCLC, 14.4% (inactive); with 786-0 renal it was 49% (inactive); in the experiment on COLO 205 colon it was 79.4% (inactive); in the experiment on DU-145 prostate, 30.2% (inactive); with K-562 leukemia it was 20.1% (inactive). Further, the growth is -3.69% (active) in the experiment on MALME-3M melanoma; 2.41% (active) in the experiment with MDA-MB-231 breast; 4.04% (active) in the experiment with RXF 393 renal; 19.6% (inactive) in the experiment on SF-268 CNS; 0.164% (active) with SF-295 CNS; 15.7% (inactive) in the experiment with SF-539 CNS. For the same compound, the growth was -0.631% (active) in the experiment on UACC-257 melanoma and 22.6% (inactive) with M14 melanoma.
